Here are results for 40 molecules from PubChem BioAssay (NCATS).

Records with an inconclusive call do not appear. Activity calls are given as the source filed them. Calls follow the shape of the dose curve; as a rule, active = well fitted inhibition curve with a large enough effect; inconclusive = small, poorly fitted or top-dose-only effect; inactive = flat fitted curve, though single readings scatter. Peptide text beside a SMILES is read from it.

This test has as its system CRL-7250. Kind of test: qHTS assay to identify novel small-molecules to repurpose for Merkel cell carcinoma treatment (AID 1296009). Also: nearly all actives have a fitted effect of over 60% in size. Particulars: MCC and control cell lines, CellTiter-Glo viability, 72 h; at 44.8 µM (top of the series) unless noted. In a few lines:
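Cell viability, measured as CellTiter-Glo luminescence, was normalized between DMSO and no-cell wells. The cells had been exposed to 8- or 11-point compound dilutions for 72 hr at 37 degree celsius.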
Background: qHTS replaces the single test concentration by a dilution series.
For `OC[C@H]1O[C@H](O[C@]2(CCl)O[C@H](CCl)[C@@H](O)[C@@H]2O)[C@H](O)[C@@H](O)[C@H]1Cl`, the outcome was inactive.

Take `Nc1ncnc2nc[nH]c12`: the molecule was classed as inactive.

Consider `Cc1onc(-c2c(Cl)cccc2Cl)c1C(=O)Cl`, for which the call was inactive.

For the molecule `Cc1ccc2ccc(Cl)cc2n1`, the call was inactive.

Take `C=CCc1ccc(O)c(OC)c1`: the call was inactive.

Regarding `CC(=O)NC[C@H]1CN(c2ccc(N3CCOCC3)c(F)c2)C(=O)O1`, the result was inactive.

With `Cc1c(NC(C)C)c(=O)n(-c2ccccc2)n1C`, the result was inactive.

As for `O=C(C1CCCCC1)N1CC(=O)N2CCCc3ccccc3C2C1` (stereo not given), the outcome was inactive.

In the case of `CC(C(=O)O)c1ccc(C(=O)c2ccccc2)s1` (stereo not given), the outcome was inactive.

As for `CC(C)NCC(O)c1ccc(NS(C)(=O)=O)cc1` (stereo not given), the call was inactive.

With `CC(C)(C)NCC(O)COc1ccc(NC(=O)NC2CCCCC2)cc1` (stereo not given), the call was inactive.

As for `CN(c1nccc(=O)[nH]1)C1CCN(c2nc3ccccc3n2Cc2ccc(F)cc2)CC1`, the molecule was called inactive.

Turning to `CN1N=C(C(N)=O)CCC1=O`, the call was inactive.

`CCC[C@@]1(CCc2ccccc2)CC(O)=C([C@H](CC)c2cccc(NS(=O)(=O)c3ccc(C(F)(F)F)cn3)c2)C(=O)O1`: the outcome was inactive.

For `FC(F)(F)c1ccccc1-n1ccnc1`, the outcome was inactive.

As to `CC(=O)CC(c1ccccc1)c1c(O)c2ccccc2oc1=O` (stereo not given), the call was inactive.

With `COc1cc(O)cc(O)c1`, the molecule was classed as inactive.

With `CCN(CC)CCNC(=O)c1ccc(N)cc1`, the result was inactive.

`NC(=O)N[C@@H](CCC(=O)O)C(=O)O`: the call was inactive.

`NC1CCN(c2nc3c(cc2F)c(=O)c(C(=O)O)cn3-c2ccc(F)cc2F)C1` (stereo not given): the molecule was called inactive.

In the case of `Cc1c[nH]c2ccccc12`, the call was inactive.

In the case of `Cc1ccccc1OCC(O)CO` (stereo not given), the molecule was classed as inactive.

For `Nc1ccn([C@@H]2O[C@H](CO)[C@@H](O)C2O)c(=O)n1` (stereo not given in full), the call was inactive.

In the case of `CC1(C)Oc2ccc(C#N)cc2[C@@H](N2CCCC2=O)[C@@H]1O`, the molecule was classed as inactive.

Consider `CO/N=C(/C(=O)N[C@@H]1C(=O)N2C(C(=O)OCOC(=O)C(C)(C)C)=C(C)CS[C@H]12)c1csc(N)n1`, for which the molecule was classed as inactive.

`CC(=O)O[C@]1(C(C)=O)CC[C@H]2[C@@H]3C[C@H](C)C4=CC(=O)CC[C@]4(C)[C@H]3CC[C@@]21C`: the result was inactive.

`CC(=O)CC/C=C(\C)CC/C=C(\C)CC/C=C(\C)CCC=C(C)C`: the call was inactive.

Turning to `CCN(CC)CC#CCOC(=O)C(O)(c1ccccc1)C1CCCCC1` (stereo not given), the molecule was called inactive.

As to `NCCCCCC(=O)O`, the molecule was called inactive.

For the molecule `COc1c2occc2c(OC)c2c(=O)cc(C)oc12`, the outcome was inactive.

Regarding `CC(CN(C)C)C(C)(O)Cc1ccc(Cl)cc1` (stereo not given), the molecule was called inactive.

On to `Cc1cc(NS(=O)(=O)c2ccc(N)cc2)no1`, for which the result was inactive.

With `N#CCC(=O)NN`, the outcome was inactive.

As to `CNNCc1ccc(C(=O)NC(C)C)cc1`, the result was inactive.

In the case of `CCOc1nc2cccc(C(=O)O)c2n1Cc1ccc(-c2ccccc2-c2nn[nH]n2)cc1`, the result was inactive.

As for `COCCCOc1ccnc(CS(=O)c2nc3ccccc3[nH]2)c1C` (stereo not given), the call was inactive.

For the molecule `Cc1cc(OI)c(C(C)C)cc1-c1cc(C(C)C)c(OI)cc1C`, the result was inactive.

On to `CCNC(=O)[C@@H]1CCCN1C(=O)[C@H](CCCN=C(N)N)NC(=O)[C@H](CC(C)C)NC(=O)CNC(=O)[C@H](Cc1ccc(O)cc1)NC(=O)[C@H](CO)NC(=O)[C@H](Cc1c[nH]c2ccccc12)NC(=O)[C@H](Cc1cnc[nH]1)NC(=O)[C@@H]1CCC(=O)N1` (HELM PEPTIDE1{[Glp].H.W.S.Y.G.L.R.P.[CCN[*:1]]}$$$$V2.0), for which the call was inactive.

`COc1ccc(C(=O)c2ccccc2O)c(O)c1`: the result was inactive.

As for `O=C(NCC1CCCCN1)c1cc(OCC(F)(F)F)ccc1OCC(F)(F)F` (stereo not given), the result was inactive.
